Sampled rows, rich in hits. Any-hit rate of the full collection: about 19%.
S-ASM inh – human S-ASM enzyme inhibition; P17405; placental ASM, HMU-PC fluorogenic substrate, 60 min; Potency, µM (series often up to 57.5 µM), for the others: top-dose activity change, negative = inhibition, usual class: inhibitors; actives 0.006% (n = 340,000); AID 504937; further: potency means the concentration at half of the fitted maximal effect
Target sequence (P17405 47-631 limits assumed): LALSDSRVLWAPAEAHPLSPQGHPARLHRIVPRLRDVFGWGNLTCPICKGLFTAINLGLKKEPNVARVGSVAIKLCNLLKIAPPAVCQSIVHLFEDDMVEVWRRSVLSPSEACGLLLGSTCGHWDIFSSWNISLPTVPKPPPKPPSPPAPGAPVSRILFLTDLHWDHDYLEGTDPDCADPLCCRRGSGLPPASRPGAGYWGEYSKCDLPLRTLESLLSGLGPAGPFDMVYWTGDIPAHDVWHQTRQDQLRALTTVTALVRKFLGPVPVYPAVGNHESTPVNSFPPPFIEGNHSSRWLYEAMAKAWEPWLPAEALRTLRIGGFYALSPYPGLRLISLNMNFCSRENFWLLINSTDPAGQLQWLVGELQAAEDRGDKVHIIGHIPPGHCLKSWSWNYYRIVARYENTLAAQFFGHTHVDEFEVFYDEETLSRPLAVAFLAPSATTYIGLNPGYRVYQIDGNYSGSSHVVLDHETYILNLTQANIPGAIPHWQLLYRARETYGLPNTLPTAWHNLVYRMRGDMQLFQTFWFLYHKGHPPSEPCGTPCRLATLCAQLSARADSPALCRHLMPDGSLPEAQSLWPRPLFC
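Human placenta-derived ASM enzyme was preincubated with compound for 10 minutes at room temperature, then given fluorogenic substrate HMU-PC0 (9 uM final) for 60 minutes at 37 °C; a pH 10 stop preceded fluorescence reading at Ex 386/Em 447 nm.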
TGFb SMAD3 inh – blocks TGF-b signaling | actives 1.2% (n = 410,000) | AID 588855 | Potency, µM (series often up to 46.1 µM), for inactives: top-dose activity, negative = inhibition, usual class: inhibitors | HepG2 CAGA-GFP TGF-b/SMAD3 reporter, GFP fluorescence, 18 h; TGF-beta stimulated, 500 pg/mL final; further: potency means the concentration at half of the fitted maximal effect; on the % scale 0 is the no-effect control and ±100 the full control effect; nearly all actives have a fitted effect of over 65% in size
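HEPG2 CAGA-GFP cells (1000/well, DMEM with 1% FBS) were pre-incubated 2 h at 37 degrees C, given compound by pin tool, then stimulated with TGF-beta at 500 pg/mL final for 18 h before per-cell GFP fluorescence imaging.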
IL-1B inflam inh – inhibitors of inflammasome signaling (IL-1 beta secretion). THP-1 LPS/ATP IL-1B secretion, AlphaLISA, 16 h; stronger effect = lower value. activity change, % at 57.5 µM. actives 4.7% (n = 360,000). AID 743279; in the data active means activity change below about -50%; inconclusive means mostly about -30% to -49%; further: on the % scale 0 is the no-effect control and ±100 the full control effect
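Secreted IL-1B measured by AlphaLISA bead assay after 16 h compound exposure of THP-1 cells; compounds (final up to 57.5 uM) added 1 h before LPS (250 ng/mL) and ATP (1.25 mM) stimulation; lower signal means less secretion.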
HepG2 tox – HepG2 cytotoxicity, counter-screen for TGF-b inhibitors | HepG2 CAGA-GFP viability, ATP luminescence, 18 h | Potency, µM (series often up to 46.1 µM), for inactives: top-dose activity change, negative = cytotoxicity, hits mostly cytotoxic | actives 0.76% (n = 410,000) | AID 588856; further: potency means the concentration at half of the fitted maximal effect
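CellTiter-Glo luminescence gave cytotoxicity after 18 hours at 37 degrees C. The cells were HepG2 CAGA-GFP in 1% FBS DMEM, stimulated with 500 pg/mL TGF-beta after compound addition. %Activity was normalised to no-cell wells (complete cell-killing) and DMSO (no toxicity), and curves were fitted and classified.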
TDP1 cell CPT – growth inhibition of DT40 Tdp1-/-;hTDP1 cells with camptothecin (screen for TDP1 inhibitors); AID 686979; Potency, µM (doses to about 46.2 µM), inactives show top-dose activity change, negative = growth inhibition, usual class: inhibitors; actives 12% (n = 420,000); chicken DT40 Tdp1-/-;hTDP1 cells + 20 nM CPT, ATP luminescence, 48 h; further: potency means the concentration at half of the fitted maximal effect; on the % scale 0 is the no-effect control and ±100 the full control effect; nearly all actives have a fitted effect of over 55% in size
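Chicken DT40 Tdp1-/- cells stably complemented with human TDP1 were seeded at 400 cells/well in medium containing 20 nM camptothecin, exposed to pin-transferred compounds, and grown at 37 °C for at least 48 hr. Viability was read as ATP luminescence.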
DT40 TDP1 no CPT – qHTS for Inhibitors of human tyrosyl-DNA phosphodiesterase 1 (TDP1): qHTS in cells in absence of CPT; DT40 Tdp1-/- hTDP1 cells, no CPT, ATP luminescence, 48 h; Potency, µM (doses to about 46.2 µM), for inactives: at the top dose activity change, negative = growth inhibition, usual class: inhibitors; actives 15% (n = 420,000); further: potency means the concentration at half of the fitted maximal effect; on the % scale 0 is the no-effect control and ±100 the full control effect; nearly all actives have a fitted effect of over 55% in size
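Readout: luminescence from CellTiter-Glo after 30 min in the dark at RT. Cells: DT40 Tdp1-/- with stable hTDP1, 400/well. Exposure: compounds alone, ≥48 hr, 37 °C.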
* marks the source's active call; other numbers are inactive results; i = inactive; ? = inconclusive; / = no result given. Unless noted, the call rests on the fitted dose curve; in most records, active means well fitted curve in the direction sought with a large enough effect; inconclusive means small, poorly fitted or top-dose-only effect, or another doubt; inactive means no such curve, though single readings can be large; an effect the other way counts as inactive or inconclusive.

SMILES	S-ASM inh	TGFb SMAD3 inh	IL-1B inflam inh	HepG2 tox	TDP1 cell CPT	DT40 TDP1 no CPT
CS(=O)Cc1cc(Sc2ccccc2)nc(-c2ccncc2)n1 (stereo not given)	-1%	1%	39	-5%	-2%	-8%
Cc1nn(Cc2ccc(Cl)cc2)c(C)c1NC(=O)CSc1n[nH]c(C)c1[N+](=O)[O-]	1%	4%	7	10%	26µM*	21µM*
CCC1=NN(C(=O)c2cccnc2)C(O)(C(F)(F)F)C1 (stereo not given)	4%	3%	0	0%	16µM*	?
CC#CCOC(=O)c1c(C)nc2sc3c(c2c1N)CCC(O)C3 (stereo not given)	6%	23%	-9	-5%	?	9.2µM*
COc1ccc(-c2csc(NC(=O)CN3C(=O)NC4(CCCC4)C3=O)n2)cc1OC	0%	10%	-62*	8%	-27%	-20%
O=C(NCC1(N2CCCCC2)CCCCC1)c1ccc(-n2cc(NC(=O)c3cccnc3)cn2)cc1	/	/	/	/	-5%	?
COc1ccc(C(=O)O)cc1S(=O)(=O)Nc1ccc(N2CCCCC2)cc1	4%	-7%	8	7%	3%	-3%
COc1ccc2[nH]c(=O)c(CN(Cc3cccs3)C(=S)NCC3CCCO3)cc2c1 (stereo not given)	38%	-15%	-4	-1%	23µM*	23µM*
C/C(=N\NC(=S)NC(C)C)c1ccccc1	2%	-15%	-6	-8%	?	?
O=C(C1COc2ccccc2O1)N1CCN(c2nc3ccccc3s2)CC1 (stereo not given)	-9%	-18%	i	-2%	?	?
O=S1(=O)NC2c3ccccc3CC2O1 (stereo not given)	1%	1%	7	4%	12µM*	?
CCOC(=O)C1=C(CS(=O)(=O)c2c(C)cc(C)cc2C)NC(=O)NC1c1cccc(OC)c1 (stereo not given)	/	-6%	/	-14%	-15%	?
CCOC(=O)NC(=O)/C(C#N)=N\Nc1ccc(Cl)cc1	?	-2%	2	-7%	-4%	-16%
COc1ccc(S(=O)(=O)Oc2ccc3cccc(N)c3c2)cc1	-3%	0%	-10	-7%	?	?
CCCC/C=C/[C@H](c1ccccc1)[C@H](CO)Cc1ccc2ccccc2c1	/	-3%	/	-24%	/	/
CCOCc1nc(N)nc(N)c1-c1cccc(Cl)c1	/	0%	11	11µM*	8.2µM*	7.3µM*
CC1Cc2ccccc2N1C(=S)NC(=O)c1cccc(Br)c1 (stereo not given)	/	-55%	22	-42%	21µM*	15µM*
CC(C)(C)Cc1c(-c2cccc(Cl)c2)nc2ccc(Br)cn12	/	-12%	?	-45%	?	?
COc1cc(/C=C/C(=O)OCC(=O)NC(=O)NC(C)C)cc(S(=O)(=O)N2CCc3ccccc32)c1OC	-8%	?	?	6%	?	21µM*
C=C(C)Cn1c(NCCC)nc2c1c(=O)n(C)c(=O)n2C	-1%	25%	30	-75%	?	?
CCc1cc2c(cc3c(=O)n(CC(=O)NC4CCC(C)CC4)ncn32)s1 (stereo not given)	/	-12%	/	1%	?	?
CC(C)(C)c1csc(NC(=O)c2ccc3nccnc3c2)n1	4%	-15%	0	-17%	16µM*	18µM*
Cc1ccc(Cc2c(-c3ccc(Br)cc3)nc3ccc(Br)cn23)cc1	/	8%	45	-29%	18µM*	?
Cc1nc(-c2ccccc2)sc1CCNS(=O)(=O)c1ccccc1	/	3%	/	-24%	/	/
Cc1ccccc1CNC(=O)Cn1cnc(S(=O)(=O)N2CCCC2)c1	7%	-13%	1	0%	?	31%
SMILES	S-ASM inh	TGFb SMAD3 inh	IL-1B inflam inh	HepG2 tox	TDP1 cell CPT	DT40 TDP1 no CPT
COc1ccccc1C1(CC(=O)Nc2nccs2)CCOC(C(C)C)C1 (stereo not given)	-7%	?	39	-15%	5.2µM*	4.6µM*
CCn1c(C)c(P(c2ccccc2)c2ccccc2)[n+]2ccccc12	4%	3%	-20	1%	2.3µM*	1.5µM*
COc1cc(O)c(C(CCN2CCOCC2)c2ccc3c(c2)OCO3)c(OC)c1 (stereo not given)	6%	?	-23	-10%	?	?
Cc1cc(N/N=C/c2ccccc2[N+](=O)[O-])nc(-n2nc(C)cc2C)n1	-13%	2.5µM*	-97*	-40%	1.2µM*	0.92µM*
CC(C)c1cnc2c(c1SCc1ccc([N+](=O)[O-])cc1)c(=O)n(C)c(=O)n2C	/	?	/	7%	?	8.2µM*
Oc1c(N=NC(=S)Nc2ccccc2F)c2ccccc2n1Cc1ccccc1Cl	-16%	-11%	?	-19%	6.5µM*	5.8µM*
O=C(O)CSc1nc2ccccc2n1-c1ccccc1	6%	-5%	-81*	15%	11%	19%
O=c1[nH]c2ccccc2cc1CN(CC1CCCO1)S(=O)(=O)c1ccccc1 (stereo not given)	1%	-1%	-11	2%	5%	-4%
Fc1cccc(Cl)c1C1Nc2cccc3cccc(c23)N1	-7%	?	-5	-20%	23µM*	21µM*
O=C(Nc1ccc([N+](=O)[O-])cc1)c1ccc(Cn2cc([N+](=O)[O-])cn2)cc1	-11%	-21%	-8	-23%	18µM*	13µM*
Cc1ccc(NC(=O)NCc2cccn2Cc2ccccc2)c(C)c1	/	-4%	/	-10%	-12%	-1%
Cc1ccc(-n2nnnc2SCC(=O)Nc2cccnc2Cl)cc1	2%	1%	18	-3%	-12%	?
Cc1ccc(Nc2nc(-c3sc(C)nc3C)cs2)cc1	-9%	?	71	-42%	0.92µM*	0.58µM*
Brc1ccc(C2Nc3cccc4cccc(c34)N2)o1	-4%	3%	-77*	-12%	21µM*	18µM*

Screening results: PubChem BioAssay, National Center for Advancing Translational Sciences (NCATS)
